# Results filed as inconclusive are left out. The source made the active and inactive calls. The calls were made as follows: active = hit-call score of the fitted dose curve at least 0.9, where 1 is the maximum; inconclusive = response in the unintended direction; inactive = score below 0.9.
# Legend:
# [1] = target: bovine Dopamine Receptor (DR), Non-selective Binding, DRD1 (gene 281125) (UniProt Q95136); experiment: NVS_GPCR_bDR_NonSelective: NovaScreen (NVS) G Protein-Coupled Receptor Assay for bovine Dopamine Receptor (DR), Non-selective Binding (AID 2283241)
# bovine Dopamine Receptor (DR), Non-selective Binding, DRD1 (gene 281125), sequence (Q95136 whole entry, looked up): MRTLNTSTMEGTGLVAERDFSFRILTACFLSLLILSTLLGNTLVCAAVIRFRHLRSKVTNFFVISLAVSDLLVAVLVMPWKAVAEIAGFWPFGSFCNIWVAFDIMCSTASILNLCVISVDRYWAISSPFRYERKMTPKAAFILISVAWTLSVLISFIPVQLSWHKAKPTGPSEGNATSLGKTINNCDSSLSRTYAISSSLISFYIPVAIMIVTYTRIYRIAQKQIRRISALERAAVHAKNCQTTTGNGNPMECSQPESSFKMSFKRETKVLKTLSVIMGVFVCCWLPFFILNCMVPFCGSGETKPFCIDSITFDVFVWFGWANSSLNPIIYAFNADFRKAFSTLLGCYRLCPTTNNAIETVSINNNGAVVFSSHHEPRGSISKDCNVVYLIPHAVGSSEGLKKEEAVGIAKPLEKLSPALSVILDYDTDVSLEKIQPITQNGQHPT
# How it was run: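 Filter-based radioligand binding with bovine striatal membrane, incubated 1 h; DMSO as negative baseline. Initial duplicate single-point test at 25 uM preceded concentration series for actives.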
# [2] = test system: bovine Histamine 1 Receptor (H1), gene 281231; experiment: NVS_GPCR_bH1: NovaScreen (NVS) G Protein-Coupled Receptor Assay for bovine Histamine 1 Receptor (H1) (AID 2283246)
# How it was run: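 Hits from a 25 uM duplicate primary screen were retested in concentration series (top 50 uM); binding measured as scintillation-counted displacement of radioligand from bovine cerebellar membranes after 1 h, normalised to DMSO.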
# [3] = NVS_GPCR_bNPY_NonSelective: NovaScreen (NVS) G Protein-Coupled Receptor Assay for bovine Neuropeptide Y (NPY) Receptor, Non-selective Binding (AID 2283245)
# How it was run: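 Displacement of radioligand from bovine hippocampal membrane receptors, read by filtration and scintillation counting after 1 hour. Concentration-response to a top of 50 uM followed a 25 uM duplicate primary screen. Loss of signal versus DMSO.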
smiles,measurement,setting,value
c1ccc2cc3c(ccc4ccccc43)cc2c1,AC50,[1],32.8 µM (active)
same,outcome,[2],inactive
CC(=O)NC1(c2cccc(F)c2)CCN(CC[C@@]2(c3ccc(Cl)c(Cl)c3)CN(c3ccccc3)C(=O)CO2)CC1,AC50,[1],11.3 µM (active)
CCCOc1sc(C(=O)N2CCC(c3cc(CN)ccc3F)CC2)c(C)c1Br,AC50,[3],36.3 µM (active)
Cc1oc(-c2ccccc2)nc1CCOc1ccc(C[C@H](Nc2ccccc2C(=O)c2ccccc2)C(=O)O)cc1,outcome,[3],inactive
C#C[C@]1(O)CC[C@H]2[C@@H]3CCC4=CC(=O)CC[C@@H]4[C@H]3CC[C@@]21C,outcome,[2],inactive
